Reference: ChEMBL document CHEMBL1961873, “Compounds: GSK PKIS; Assays: Nanosyn kinase panel” (2012)

The molecules below were run against Misshapen-like kinase 1 (Homo sapiens) (UniProt Q8N4C8). Details: at 1 µM.
Chain of Misshapen-like kinase 1 (Homo sapiens) (Q8N4C8 whole entry, looked up): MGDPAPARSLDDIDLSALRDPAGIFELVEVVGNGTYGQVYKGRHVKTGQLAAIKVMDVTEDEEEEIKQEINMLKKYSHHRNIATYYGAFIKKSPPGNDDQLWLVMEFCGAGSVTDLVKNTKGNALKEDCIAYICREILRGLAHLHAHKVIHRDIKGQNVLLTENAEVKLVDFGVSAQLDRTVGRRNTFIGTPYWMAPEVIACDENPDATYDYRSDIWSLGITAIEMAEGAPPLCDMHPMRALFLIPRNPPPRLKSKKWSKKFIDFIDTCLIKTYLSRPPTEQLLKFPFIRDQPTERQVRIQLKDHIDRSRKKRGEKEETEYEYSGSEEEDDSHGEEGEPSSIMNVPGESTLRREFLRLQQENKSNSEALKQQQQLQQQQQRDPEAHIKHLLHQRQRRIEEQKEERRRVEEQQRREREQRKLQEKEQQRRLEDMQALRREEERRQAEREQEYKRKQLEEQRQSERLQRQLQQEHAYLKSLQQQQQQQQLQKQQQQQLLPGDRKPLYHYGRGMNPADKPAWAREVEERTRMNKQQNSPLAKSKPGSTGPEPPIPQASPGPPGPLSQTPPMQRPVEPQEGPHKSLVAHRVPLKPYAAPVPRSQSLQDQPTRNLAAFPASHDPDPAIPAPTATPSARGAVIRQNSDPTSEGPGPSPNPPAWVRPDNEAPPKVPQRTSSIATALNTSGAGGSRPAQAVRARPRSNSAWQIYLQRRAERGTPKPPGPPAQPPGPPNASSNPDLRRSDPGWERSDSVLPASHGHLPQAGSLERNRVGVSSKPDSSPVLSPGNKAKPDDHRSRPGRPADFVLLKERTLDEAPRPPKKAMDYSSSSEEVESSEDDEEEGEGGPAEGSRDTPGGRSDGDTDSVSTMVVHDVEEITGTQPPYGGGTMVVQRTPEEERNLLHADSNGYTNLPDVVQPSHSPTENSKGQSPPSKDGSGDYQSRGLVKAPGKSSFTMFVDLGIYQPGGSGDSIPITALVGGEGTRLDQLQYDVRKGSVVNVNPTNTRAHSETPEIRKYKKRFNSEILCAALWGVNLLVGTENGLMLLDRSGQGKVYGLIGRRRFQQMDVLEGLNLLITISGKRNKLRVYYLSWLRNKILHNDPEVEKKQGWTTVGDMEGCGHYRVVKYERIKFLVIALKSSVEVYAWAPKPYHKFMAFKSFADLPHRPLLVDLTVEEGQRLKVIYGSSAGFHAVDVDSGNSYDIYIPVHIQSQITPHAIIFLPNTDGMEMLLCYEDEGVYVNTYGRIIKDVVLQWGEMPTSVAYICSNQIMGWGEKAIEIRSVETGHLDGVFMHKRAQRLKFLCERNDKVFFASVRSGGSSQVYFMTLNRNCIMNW

**Q.** Which inhibition does the source give for `Nc1nccc(-c2c(-c3ccc(F)cc3)nn3cc(C(F)(F)F)ccc23)n1` here?
**A.** 1.52%

**Q.** How did the inhibition turn out when `CN1CCN(C(=O)c2ccc(NC(=O)Nc3ccc(N(C)c4ccnc(Nc5ccc(CS(C)(=O)=O)cc5)n4)cc3)cc2)CC1` was run?
**A.** 42.4%

**Q.** Which inhibition does the source give for `CCn1c(-c2nonc2N)nc2c(C#CC(C)(C)O)nc(OCCNC)cc21` here?
**A.** 5.87%

**Q.** With `COc1ccc(-c2nn3ncccc3c2-c2ccnc(Nc3cccc(C(F)(F)F)c3)n2)cc1` as the molecule, how does the inhibition read?
**A.** 5.08%

**Q.** Which inhibition does the source give for `Cc1ccc(C(=O)NC2CC2)cc1-c1ccc2[nH]ncc2c1` here?
**A.** -1.78%

**Q.** `Cc1ccc2c(c1)/C(=N/Nc1ccc(S(N)(=O)=O)cc1)C(=O)N2` was tested. Which inhibition did it give?
**A.** 61.8%

**Q.** Which inhibition does the source give for `FC(F)(F)c1ccc(-c2nn3ncccc3c2-c2ccnc(Nc3ccc4c(c3)OCCO4)n2)cc1` here?
**A.** 11.5%

**Q.** For `NS(=O)(=O)c1ccc(Nc2cc(-c3cccc(O)c3)n[nH]2)cc1`, which inhibition is on record?
**A.** 18.6%

**Q.** `Cc1cc(O)cc(C)c1/C=C/c1cncc(C(=O)N(C)C)c1` was tested. Which inhibition did it give?
**A.** 11.7%

**Q.** `COc1cc(Nc2nccc(-c3cnn4ncccc34)n2)cc(OC)c1` was tested. Which inhibition did it give?
**A.** 71.9%

**Q.** For `COc1cccc(-n2ncc3c(N/N=C/c4ccc(C)cc4)ncnc32)c1`, which inhibition is on record?
**A.** 16.1%

**Q.** `[O-][S+]1CCN(Cc2ccc(-c3ccc4ncnc(Nc5ccc(OCc6ccccc6)c(Cl)c5)c4c3)o2)CC1` was tested. Which inhibition did it give?
**A.** 1.36%

**Q.** How did the inhibition turn out when `COc1ccc2ncnc(Nc3ccc(OCc4ccccc4)cc3)c2c1` was run?
**A.** 4.24%

**Q.** Which inhibition does the source give for `CN(C)C(=O)O[C@H]1CN[C@H](C#Cc2cc3ncnc(Nc4ccc(OCc5cccc(F)c5)c(Cl)c4)c3s2)C1` here?
**A.** 3.5%

**Q.** With `NS(=O)(=O)c1ccc(NC=C2C(=O)Nc3ccc4ncsc4c32)cc1` as the molecule, how does the inhibition read?
**A.** 78.9%

**Q.** How did the inhibition turn out when `CS(=O)(=O)CCNCc1nc(-c2ccc3ncnc(Nc4ccc(OCc5cccc(C(F)(F)F)c5)cc4)c3c2)cs1` was run?
**A.** 4.39%
